Shown are actives, neighbours in structure and some others; about 1.7% of the full set was active somewhere.
GLP1R ag – qHTS of GLP-1 Receptor Agonists. Glucagon-like peptide 1 receptor (Homo sapiens), P43220. HEK293 GLP-1R CRE-luciferase, luminescence, 4-6 h; cells express a hypersensitive GLP-1R form. Potency, µM (series often up to 45.6 µM), without a hit: top-dose activation, hits mostly activators. 380,000 compounds, 0.007% hits. AID 624172, 2012; note: % of control where 0% means no effect
Target sequence (P43220 whole entry, looked up): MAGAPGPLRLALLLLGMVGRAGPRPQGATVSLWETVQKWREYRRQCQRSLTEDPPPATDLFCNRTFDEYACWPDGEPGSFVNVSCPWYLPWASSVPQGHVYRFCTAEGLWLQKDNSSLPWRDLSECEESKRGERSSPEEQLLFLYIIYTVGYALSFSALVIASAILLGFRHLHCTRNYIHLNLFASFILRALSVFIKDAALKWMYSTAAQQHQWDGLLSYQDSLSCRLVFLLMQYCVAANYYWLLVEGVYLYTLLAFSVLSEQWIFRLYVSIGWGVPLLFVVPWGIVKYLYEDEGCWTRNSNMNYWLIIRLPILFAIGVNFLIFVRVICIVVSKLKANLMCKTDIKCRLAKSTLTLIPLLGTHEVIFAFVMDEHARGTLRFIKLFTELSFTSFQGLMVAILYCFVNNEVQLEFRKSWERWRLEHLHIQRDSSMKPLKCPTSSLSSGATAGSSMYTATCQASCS
GLP-1R inv ag – qHTS of GLP-1 Receptor Inverse Agonists (Inhibition Mode). HEK293 GLP-1R CRE-luciferase, luminescence, 24 h; GLP-1R form is constitutively active. Potency, µM (doses to about 38.3 µM), for inactives: at the top dose activity change, negative = inhibition, actives largely listed as inhibitors. Glucagon-like peptide 1 receptor (Homo sapiens), P43220. 410,000 compounds, 1.6% hits; note: % is set by controls: 0 for no effect and ±100 for the full control effect; nearly all actives have a fitted effect of over 55% in size
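Seeding at 200 cells/uL, 12 h culture, 24 hr compound treatment, then luciferase reagent and a luminescence read; cells are HEK293 stably expressing a constitutively active GLP-1R plus cAMP-responsive luciferase.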
HEK293 tox – qHTS of GLP-1 Receptor Inverse Agonists: Cytotox Screen; HEK293 cAMP-luciferase reporter cells, luminescence, 24 h; Potency, µM (doses to about 38.3 µM), for inactives: top-dose activity change, negative = inhibition, hits mostly inhibitors; 410,000 compounds, 0.13% hits; AID 624418, 2012;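 note: loss of luciferase light is scored as toxicity; % is set by controls: 0 for no effect and ±100 for the full control effect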
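Step one: seed cells (200 cells/uL, DMEM with 10% Nu serum, 1% pen-strep). Step two: 12-hour incubation at 37 deg C. Step three: pin 23 nL compound, incubate 24 hr. Step four: add luciferase reagent, read luminescence 12 min later.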
PTHR1 agonist – qHTS for PTHR1 Agonists: Primary Screen | Parathyroid hormone/parathyroid hormone-related peptide receptor (Homo sapiens), Q03431 | HEK293 GP2 PTHR1 cells, GloSensor cAMP luminescence, 1 h | Potency, µM (titrated, usually from 115 µM), for inactives: top-dose activation, most hits filed as activators | 410,000 compounds, 0.075% hits | AID 743266, 2014; note: nearly all actives have a fitted effect of over 55% in size
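HEK-293-derived GP2 cells expressing PTHR1 and a GloSensor cAMP reporter, 3,000/well, plated overnight, given luciferin plus IBMX (each 0.5 mM as added) for 1 h at 37 °C, then compound for 1 h at 37 °C. Luminescence was read after 15 min at room temperature.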
Starred values were filed as active, the others as inactive; i = inactive; ? = inconclusive; . = no result shown; [ ] = remark or other dose. Calls come from the whole dose curve; as a rule, active = well fitted curve in the direction sought with a large enough effect; inconclusive = small, poorly fitted or top-dose-only effect, or another doubt; inactive = no such curve, though single readings can be large; an effect the other way counts as inactive or inconclusive. Potency is the fitted concentration of half-maximal effect.

SMILES	GLP1R ag	GLP-1R inv ag	HEK293 tox	PTHR1 agonist
COc1ccc(Cn2c(SCc3ccc(C(=O)NC4CCCC4)cc3)nc3cccnc32)cc1	.	-20%	-6%	-23%
CCn1cc(CN2CCCC(CNC(=O)COc3ccccc3OC)C2)c(C)n1 (configuration not stated)	12%	-4%	-14%	i
CCOC(=O)c1sc(NC(=O)CCN2CCN(C)CC2)c(C(=O)OCC)c1C	14%	11%	3%	i
CCOc1ccccc1N1CCN(C(=S)NCc2ccc(Cl)cc2)CC1	21%	11µM*	0%	-54%
Cn1nc(-c2ccccc2F)c2cc(C(=O)NCCc3ccc(Cl)cc3)sc21	.	?	1%	-14%
O=C(NCc1ccccc1)c1cccc(COc2cccc(Cl)c2)c1	-2%	7.9µM*	-12%	i
CCC/C=C/c1ccc(CN2C(C(C)C)C(=O)N(Cc3cn(CCC4OCCO4)nn3)CCS2(=O)=O)cc1 (configuration not stated)	3%	10µM*	-28%	-58%
Cc1ccc(-c2cn3nc(C)c(C)nc3n2)cc1	-36%	1.4µM*	i	-39%
CCc1ccc(C(O)(CNCc2ccccc2)c2ccccc2)cc1 (configuration not stated)	-5%	11µM*	-17%	-3%
Cc1ccc(S(=O)(=O)N2CC=C(c3c(C)n(CC(=O)N4CCCC4)c4ccccc34)CC2)cc1C	.	?	-1%	-2%
CCc1ccc(CNC(=O)Cn2nc(C)n3c(cc4cc(C)ccc43)c2=O)cc1	.	10%	16%	i
Cc1ccccc1Nc1nnc(SCC(=O)NCC2CCCO2)s1 (configuration not stated)	1%	5%	-4%	i
CCN(CC)S(=O)(=O)c1cccc(C(=O)Nc2cc(C)cc(C)c2)c1	4%	2µM*	10%	i
C/C(=N\NC(=O)c1ccc(F)cc1)c1ccccn1	0%	1.1µM*	-27%	-27%
CCN(CC)C(=O)C1=C(C)N(Cc2ccc(F)cc2)C(=O)C(CC(=O)NC(c2ccccc2)c2ccccc2)C1 (configuration not stated)	4%	11µM*	-27%	i
O=C1N(Cc2cccc(Cl)c2)C[C@@H]2C[C@@H](c3cccc4ncccc34)N3CCC[C@@]123	7%	10µM*	-3%	-7%
CC(C)c1nc2cc(Cl)ccc2n(Cc2ccccc2)c1=O	28%	7.9µM*	-3%	-5%
Oc1c(C(c2ccccc2Cl)N2CCCC2)ccc2cccnc12 (configuration not stated)	-4%	3.5µM*	15%	-16%
C=CCN(c1ccccc1OC)S(=O)(=O)c1cccc(C(=O)OCC(=O)c2c[nH]c3ccccc23)c1	-13%	5µM*	?	-17%
Cc1c(C2=CCN(S(=O)(=O)c3ccc(Br)cc3)CC2)c2ccccc2n1CC(=O)N1CCCC1	.	-6%	0%	-35%
CCCc1nn2c(C)c(-c3ccccc3)nc2s1	.	0%	0%	i
Cc1ccc(OCC(=O)OCC(=O)N2c3ccccc3CC2C)cc1C (configuration not stated)	3%	13%	2%	i
Oc1cccc(C2c3[nH]c4ccccc4c3CCN2Cc2ccoc2)c1 (configuration not stated)	-1%	?	-7%	-8%
O=C(/C=C\Nc1ccccn1)c1ccccc1	-36%	?	3%	-9%
CCCC(=O)NC(=S)Nc1ccc(S(=O)(=O)N2CCc3ccccc32)cc1	19%	8.9µM*	-30%	-16%
SMILES	GLP1R ag	GLP-1R inv ag	HEK293 tox	PTHR1 agonist
CCN1CCN(c2ccc(NC(=O)c3ccc(Cl)c(S(=O)(=O)N4CCCC4)c3)cc2)CC1	-3%	3.5µM*	-10%	-10%
Cc1cccc(CN2CCN(C3CN(Cc4ccc(F)cc4)S(=O)(=O)C3)CC2)c1 (configuration not stated)	4%	?	0%	-66%
CCO[C@H]1OC(C(=O)NCc2nc3ccccc3[nH]2)=C[C@@H](C2CCCCC2)[C@@H]1CCCO	4%	10µM*	-45%	-5%
Cc1ccc(N2CCN(S(=O)(=O)N3CCCCC3)CC2)cc1Cl	20%	24%	-3%	-7%
COc1ccc(C2c3ccc4ccccc4c3Oc3ncn(CCN(C)C)c(=N)c32)cc1 (configuration not stated)	27%	4µM*	?	-9%
FC(F)(F)c1cccc(NC(=S)N(CCCN2CCCC2)Cc2cccn2Cc2ccc(Cl)cc2)c1	3%	6.3µM*	-93%	i
COc1ccc(N2CCN(C(=O)c3c(C)oc4ncnc(N5CCCCC5)c34)CC2)cc1	.	11µM*	-25%	?
O=C1CC(c2ccccc2Oc2cccc(Cl)c2)C(n2cncn2)C(=O)C1C1NCCc2ccccc21 (configuration not stated)	-1%	?	-10%	i
Cc1ccc2c(c1)CC(C)N2S(=O)(=O)c1nnc(NC(=O)c2ccccc2F)s1 (configuration not stated)	.	?	-10%	-25%
CCN1CC(CN(C)Cc2cn(-c3cccc(C)c3)nc2-c2cccc(F)c2)CC1=O (configuration not stated)	?	10µM*	-19%	i
COc1ccc(NC(=S)N(CCc2c(C)[nH]c3ccc(C)cc23)Cc2ccco2)cc1	1%	?	-18%	-36%
C=CS(=O)(=O)O	-4%	.	.	.
Cc1ccc(OCC(=O)N(Cc2ccco2)Cc2ccc(C)o2)cc1	.	?	2%	-5%
O=C(CN1CCCCC1)Nc1cccc(Cl)c1	-1%	10%	-11%	-25%
CCOc1ccccc1C(=O)Nc1cc(Cl)ccc1O	0%	7.1µM*	?	-42%
CC(C)CCNC(=O)C(c1ccc(O)cc1)N(Cc1cccs1)C(=O)C1COc2ccccc2O1 (configuration not stated)	-21%	11µM*	?	-17%
COc1cc(NC(=O)C2(C)CCN2C(=O)C(C)C)cc(OC)c1OC (configuration not stated)	-5%	-21%	5%	i
O=C(CSc1ncnc2c1nnn2Cc1ccc(F)cc1)NCC1CCCO1 (configuration not stated)	0%	13µM*	?	-31%
O=C(CCCOc1ccccc1)Nc1cccc(S(=O)(=O)N2CCOCC2)c1	0%	-27%	5%	-27%
O=S(=O)(NCc1c(Cl)cccc1Oc1ccccc1)c1ccccc1	5%	10µM*	24%	-24%
CC1=NN(c2ccccc2)C(=O)/C1=C\C=C1/N(C)c2ccccc2C1(C)C	7%	?	-24%	-22%
Cc1ccc(-c2nc3sc(C(N)=O)c(N)c3c3c2CCCC3)cc1	17%	0%	192%	-1%
O=C(Nc1ccccn1)c1csc2c1CCCC2	17%	0%	6%	-4%

Source: PubChem BioAssay
